The record followed here is paper PMC7862700, “An all-to-all approach to the identification of sequence-specific readers for epigenetic DNA modifications on cytosine”.

What all share (test): DAPPL (digital affinity profiling via proximity ligation, sequencing); 10 mM Tris-HCl pH 7.5, 50 mM NaCl, 1 mM DTT, 4% glycerol, room temperature, 30 min; GST-TFs on glutathione beads, 16-mer random dsDNA library, 0.1% formaldehyde crosslink after washing; high values mean tight binding
Holding throughout (conditions): protein: recombinant; tags: N-terminal GST; dsDNA, one strand shown

In one experiment the target is T1, ERF (Homo sapiens, UniProt P50548 1-548).
T1 sequence: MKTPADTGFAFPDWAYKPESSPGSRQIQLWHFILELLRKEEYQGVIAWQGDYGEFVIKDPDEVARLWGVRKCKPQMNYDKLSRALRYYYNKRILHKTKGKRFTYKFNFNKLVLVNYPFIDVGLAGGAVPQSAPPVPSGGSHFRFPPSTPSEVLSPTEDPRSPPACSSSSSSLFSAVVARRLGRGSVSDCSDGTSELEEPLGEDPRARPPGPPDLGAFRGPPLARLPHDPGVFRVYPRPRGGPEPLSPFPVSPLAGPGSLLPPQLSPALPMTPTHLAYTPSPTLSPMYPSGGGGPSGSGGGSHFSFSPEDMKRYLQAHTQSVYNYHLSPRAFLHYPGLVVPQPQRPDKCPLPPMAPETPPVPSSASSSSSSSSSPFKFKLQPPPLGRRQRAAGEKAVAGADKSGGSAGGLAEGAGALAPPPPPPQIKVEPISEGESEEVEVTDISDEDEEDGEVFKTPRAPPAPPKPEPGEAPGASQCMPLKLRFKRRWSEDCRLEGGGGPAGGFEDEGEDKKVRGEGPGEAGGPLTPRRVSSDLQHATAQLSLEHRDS
In a few lines: (§1)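 Sequencing on an Illumina NextSeq500 followed washing, crosslinking with 0.1% formaldehyde, proximity ligation (BsaI/T4 ligase, 1 h, 37 °C) and PCR amplification of pools that had been incubated for 30 min at room temperature with 200 nmole of a random double-stranded 16-mer DNA library in Tris/NaCl/DTT/glycerol buffer. Each pool held DNA-barcoded human transcription factors, expressed in yeast as GST fusions and captured on glutathione beads, plus a tag-only sample. Binding signal is a hexamer's read frequency for a factor divided by its frequency in the tag-only sample.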

The next experiment addresses T2, ETV3L (Homo sapiens, UniProt Q6ZN32 1-361).
T2 sequence: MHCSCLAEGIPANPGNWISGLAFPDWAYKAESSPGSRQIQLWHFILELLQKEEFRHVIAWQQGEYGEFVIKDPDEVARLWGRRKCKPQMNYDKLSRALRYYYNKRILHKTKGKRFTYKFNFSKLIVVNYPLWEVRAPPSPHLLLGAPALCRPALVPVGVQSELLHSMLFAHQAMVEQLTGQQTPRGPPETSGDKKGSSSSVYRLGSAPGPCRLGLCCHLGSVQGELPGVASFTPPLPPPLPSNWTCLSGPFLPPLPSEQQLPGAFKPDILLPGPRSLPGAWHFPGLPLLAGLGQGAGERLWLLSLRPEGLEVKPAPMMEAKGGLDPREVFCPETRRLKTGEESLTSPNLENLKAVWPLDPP
In a few lines:
as §1

Another experiment concerns the target T3, ETS2 (Homo sapiens, UniProt P15036 1-469).
T3 sequence: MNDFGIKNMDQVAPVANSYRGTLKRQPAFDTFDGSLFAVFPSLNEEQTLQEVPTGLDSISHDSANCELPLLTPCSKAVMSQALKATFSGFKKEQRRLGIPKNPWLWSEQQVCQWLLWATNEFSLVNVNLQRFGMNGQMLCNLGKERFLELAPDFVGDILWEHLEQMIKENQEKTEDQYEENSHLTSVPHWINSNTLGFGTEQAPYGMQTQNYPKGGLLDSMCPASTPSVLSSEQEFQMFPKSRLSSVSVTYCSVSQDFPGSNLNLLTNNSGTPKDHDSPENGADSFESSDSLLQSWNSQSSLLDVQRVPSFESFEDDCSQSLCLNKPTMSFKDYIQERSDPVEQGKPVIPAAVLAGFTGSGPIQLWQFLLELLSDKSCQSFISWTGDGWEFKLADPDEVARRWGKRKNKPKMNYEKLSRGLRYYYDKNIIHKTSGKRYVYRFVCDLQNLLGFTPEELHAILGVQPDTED
An outline of the steps:
as §1

The target of the next experiment is T4, SPDEF (Homo sapiens, UniProt O95238 1-335).
T4 sequence: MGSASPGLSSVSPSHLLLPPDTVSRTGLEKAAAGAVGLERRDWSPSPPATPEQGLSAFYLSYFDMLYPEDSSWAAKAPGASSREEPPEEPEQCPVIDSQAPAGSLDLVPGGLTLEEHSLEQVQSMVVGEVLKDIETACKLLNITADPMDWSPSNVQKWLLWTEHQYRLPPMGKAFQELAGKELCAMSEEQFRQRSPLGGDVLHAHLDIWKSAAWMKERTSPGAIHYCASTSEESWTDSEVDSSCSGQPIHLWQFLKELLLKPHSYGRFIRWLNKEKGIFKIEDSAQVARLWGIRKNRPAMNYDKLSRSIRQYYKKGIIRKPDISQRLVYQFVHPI
An outline of the steps:
as §1

The next experiment has as its target T5, ETV7 (Homo sapiens, UniProt Q9Y603 1-341).
T5 sequence: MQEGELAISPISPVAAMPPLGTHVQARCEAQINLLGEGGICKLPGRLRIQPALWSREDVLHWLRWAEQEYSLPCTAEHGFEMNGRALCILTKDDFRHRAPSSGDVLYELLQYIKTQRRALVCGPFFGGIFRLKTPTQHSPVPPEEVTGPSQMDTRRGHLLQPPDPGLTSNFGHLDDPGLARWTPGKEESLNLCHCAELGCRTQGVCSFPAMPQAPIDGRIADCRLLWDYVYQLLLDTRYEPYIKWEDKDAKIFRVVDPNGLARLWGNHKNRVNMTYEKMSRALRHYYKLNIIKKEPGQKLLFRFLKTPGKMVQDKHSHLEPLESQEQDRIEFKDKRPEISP
In a few lines:
as §1

The next experiment addresses T6, ELF5 (Homo sapiens, UniProt Q9UKW6-2 1-255).
T6 sequence: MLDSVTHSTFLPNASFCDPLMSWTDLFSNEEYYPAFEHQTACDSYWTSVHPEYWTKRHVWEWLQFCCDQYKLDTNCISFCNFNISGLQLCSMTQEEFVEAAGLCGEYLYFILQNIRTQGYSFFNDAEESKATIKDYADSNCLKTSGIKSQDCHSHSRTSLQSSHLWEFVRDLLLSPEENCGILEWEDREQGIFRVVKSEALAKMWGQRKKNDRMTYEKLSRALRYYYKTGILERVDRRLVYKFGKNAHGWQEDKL
An outline of the steps: as §1

The next experiment deals with T7, ETV3 (Homo sapiens, UniProt P41162-2 1-143).
T7 sequence: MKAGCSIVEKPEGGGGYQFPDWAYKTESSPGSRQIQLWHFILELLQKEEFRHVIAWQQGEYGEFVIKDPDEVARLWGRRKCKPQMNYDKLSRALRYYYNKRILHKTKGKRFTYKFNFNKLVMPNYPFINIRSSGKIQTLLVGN
In a few lines: as §1

The target in a further experiment is ETV6 (Homo sapiens, UniProt P41212 1-452). An outline of the steps: as §1
Chain of ETV6 (P41212 whole entry): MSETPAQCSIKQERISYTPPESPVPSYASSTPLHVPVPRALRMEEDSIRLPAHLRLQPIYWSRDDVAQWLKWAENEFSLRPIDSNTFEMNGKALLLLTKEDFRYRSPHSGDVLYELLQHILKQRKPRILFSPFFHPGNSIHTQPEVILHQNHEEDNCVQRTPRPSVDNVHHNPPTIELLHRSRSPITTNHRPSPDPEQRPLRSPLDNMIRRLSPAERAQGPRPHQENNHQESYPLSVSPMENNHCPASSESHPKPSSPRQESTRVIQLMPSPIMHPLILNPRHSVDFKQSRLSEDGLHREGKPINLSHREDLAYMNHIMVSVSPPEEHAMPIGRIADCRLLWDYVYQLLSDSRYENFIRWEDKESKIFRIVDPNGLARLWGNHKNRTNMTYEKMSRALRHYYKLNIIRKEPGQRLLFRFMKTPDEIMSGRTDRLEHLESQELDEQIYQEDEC

GTACCT: the binding signal in the experiment with ERF was 1.19 fold enrichment (6-mer frequency, TF over GST control); in the experiment with ETV3L, 1.19 fold enrichment (6-mer frequency, TF over GST control); with ETS2, 1.21 fold enrichment (6-mer frequency, TF over GST control); with SPDEF, 1.27 fold enrichment (6-mer frequency, TF over GST control); in the experiment with ETV7, 1.2 fold enrichment (6-mer frequency, TF over GST control); with ELF5, 1.31 fold enrichment (6-mer frequency, TF over GST control). For the same sequence, the binding signal in the experiment with ETV3 is 1.14 fold enrichment (6-mer frequency, TF over GST control); with ETV6, 1.19 fold enrichment (6-mer frequency, TF over GST control).

Consider TGCAAC, for which the binding signal is 1.31 fold enrichment (6-mer frequency, TF over GST control) with ERF; 1.28 fold enrichment (6-mer frequency, TF over GST control) with ETV3L; 1.28 fold enrichment (6-mer frequency, TF over GST control) with ETS2; 1.37 fold enrichment (6-mer frequency, TF over GST control) with SPDEF; 1.19 fold enrichment (6-mer frequency, TF over GST control) in the experiment with ETV7; 1.23 fold enrichment (6-mer frequency, TF over GST control) in the experiment with ELF5. Besides, the binding signal in the experiment with ETV3 was 1.32 fold enrichment (6-mer frequency, TF over GST control); with ETV6, 1.35 fold enrichment (6-mer frequency, TF over GST control).

Turning to GTGTTC, the binding signal is 1.19 fold enrichment (6-mer frequency, TF over GST control) in the experiment with ERF; 1.14 fold enrichment (6-mer frequency, TF over GST control) with ETV3L; 1.17 fold enrichment (6-mer frequency, TF over GST control) with ETS2; 1.34 fold enrichment (6-mer frequency, TF over GST control) with SPDEF; 1.11 fold enrichment (6-mer frequency, TF over GST control) in the experiment with ETV7; 1.34 fold enrichment (6-mer frequency, TF over GST control) with ELF5. Moreover, the binding signal was 1.05 fold enrichment (6-mer frequency, TF over GST control) with ETV3 and 1.09 fold enrichment (6-mer frequency, TF over GST control) with ETV6.

For the sequence ACACAC, the binding signal with ERF is 1.14 fold enrichment (6-mer frequency, TF over GST control); in the experiment with ETV3L, 1.15 fold enrichment (6-mer frequency, TF over GST control); with ETS2 it was 1.17 fold enrichment (6-mer frequency, TF over GST control); in the experiment with SPDEF, 1.14 fold enrichment (6-mer frequency, TF over GST control); with ETV7, 1.19 fold enrichment (6-mer frequency, TF over GST control); with ELF5, 1.16 fold enrichment (6-mer frequency, TF over GST control). In addition, the binding signal in the experiment with ETV3 was 1.18 fold enrichment (6-mer frequency, TF over GST control); with ETV6 it was 1.21 fold enrichment (6-mer frequency, TF over GST control).

With AAATGC, the binding signal in the experiment with ERF was 1.27 fold enrichment (6-mer frequency, TF over GST control); in the experiment with ETV3L, 1.26 fold enrichment (6-mer frequency, TF over GST control); with ETS2, 1.25 fold enrichment (6-mer frequency, TF over GST control); with SPDEF it was 1.3 fold enrichment (6-mer frequency, TF over GST control); in the experiment with ETV7 it was 1.34 fold enrichment (6-mer frequency, TF over GST control); with ELF5, 1.33 fold enrichment (6-mer frequency, TF over GST control). For the same sequence, the binding signal was 1.18 fold enrichment (6-mer frequency, TF over GST control) with ETV3 and 1.35 fold enrichment (6-mer frequency, TF over GST control) with ETV6.

On to ACATTG, for which the binding signal with ERF is 1.26 fold enrichment (6-mer frequency, TF over GST control); with ETV3L, 1.18 fold enrichment (6-mer frequency, TF over GST control); with ETS2 it was 1.17 fold enrichment (6-mer frequency, TF over GST control); with SPDEF it was 1.12 fold enrichment (6-mer frequency, TF over GST control); with ETV7, 1.2 fold enrichment (6-mer frequency, TF over GST control); with ELF5, 1.07 fold enrichment (6-mer frequency, TF over GST control). Also, the binding signal with ETV3 was 1.1 fold enrichment (6-mer frequency, TF over GST control); in the experiment with ETV6, 1.21 fold enrichment (6-mer frequency, TF over GST control).

Consider GTTCCA, for which the binding signal in the experiment with ERF is 1 fold enrichment (6-mer frequency, TF over GST control); with ETV3L, 1.04 fold enrichment (6-mer frequency, TF over GST control); in the experiment with ETS2, 1.13 fold enrichment (6-mer frequency, TF over GST control); with SPDEF, 1.1 fold enrichment (6-mer frequency, TF over GST control); in the experiment with ETV7, 1.12 fold enrichment (6-mer frequency, TF over GST control); with ELF5, 1.07 fold enrichment (6-mer frequency, TF over GST control). Besides, the binding signal with ETV3 was 1.04 fold enrichment (6-mer frequency, TF over GST control); with ETV6, 1.04 fold enrichment (6-mer frequency, TF over GST control).

In the case of GCAACT, the binding signal was 1.07 fold enrichment (6-mer frequency, TF over GST control) in the experiment with ERF; 1.17 fold enrichment (6-mer frequency, TF over GST control) with ETV3L; 1.16 fold enrichment (6-mer frequency, TF over GST control) with ETS2; 1.11 fold enrichment (6-mer frequency, TF over GST control) with SPDEF; 1.2 fold enrichment (6-mer frequency, TF over GST control) with ETV7; 1.18 fold enrichment (6-mer frequency, TF over GST control) with ELF5. The binding signal is 1.16 fold enrichment (6-mer frequency, TF over GST control) with ETV3 and 1.24 fold enrichment (6-mer frequency, TF over GST control) with ETV6.
